Screening results from PubChem.
Only some compounds are listed: those with a hit (about 1.1% of all), similar ones and a draw of the others.
NSD2 HMT inh: NSD2 (human) methyltransferase inhibition; inhibition, % at 12.5 µM; 310,000 compounds, 0.54% hits; O96028; NSD2 peptide methylation, AlphaScreen, 120 min; in the data active = inhibition above about 50%
Casp6 inh: caspase-6 (human) enzyme inhibition. P55212. purified caspase-6, Z-VEID-R110 cleavage fluorescence. 350,000 compounds, 0.53% hits. inhibition, % at 12.5 µM;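 active = mean inhibition across replicates at least about 35%, with every replicate also reaching that limit, limit read from the data; inconclusive = only one of the two criteria met; inactive = neither criterion met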
Target sequence (P55212 24-179 limits assumed): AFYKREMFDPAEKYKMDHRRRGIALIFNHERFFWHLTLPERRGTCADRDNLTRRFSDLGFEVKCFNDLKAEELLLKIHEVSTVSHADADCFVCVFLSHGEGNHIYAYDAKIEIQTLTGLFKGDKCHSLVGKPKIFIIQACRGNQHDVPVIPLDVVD
Target sequence (P55212 194-293 limits assumed): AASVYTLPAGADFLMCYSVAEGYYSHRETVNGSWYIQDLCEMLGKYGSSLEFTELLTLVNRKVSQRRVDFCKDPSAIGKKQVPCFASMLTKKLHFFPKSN
Keap1-Nrf2 PPI: Keap1-Nrf2 (human) interaction inhibition; Q14145; Keap1 Kelch-Nrf2 peptide fluorescence polarization, 1536-well; inhibition, % at 9.4 µM; 340,000 compounds, 0.15% hits; AID 504523; in the data active = inhibition above about 12%; inconclusive = no clear call, values can overlap the other calls; inactive = below about 7.3%;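 note: human Keap1 Kelch domain with fluorescein labeled Nrf2 9mer peptide probe; higher means more block of Keap1 binding to Nrf2 peptide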
HDAC3 inhib: human HDAC3 inhibition. O15379. recombinant HDAC3, fluorogenic peptide/trypsin coupled, fluorescence. inhibition, % at 8.3 µM. AID 2718. 320,000 compounds, 0.15% hits; in the data active = inhibition above about 26%, passing the limit was not always enough; inconclusive = no clear call, values can overlap the other calls
Glyco luc inh: blocks N-linked glycosylation in D54 reporter cells | 360,000 compounds, 0.23% hits | reporter increase, % at 12.5 µM | AID 588692 | D54 ERlucT glycosylation luciferase reporter, 24 h; percent of 100 nM tunicamycin response;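 active = mean luciferase reporter signal, scaled so untreated is 0 and the glycosylation-blocking control 100, at or above a set limit in every replicate; inconclusive = mean reaches the limit but not every replicate does; inactive = mean below the limit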;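 note: luciferase carries N-glycosylation sites so blocking glycosylation raises the light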
C-LANA FP: blocks KSHV LANA C-terminal domain binding to DNA; MBP-C-LANA/FAM-LBS DNA binding, fluorescence polarization; inhibition, % at 9 µM; 340,000 compounds, 0.078% hits; AID 504423;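 active = highest replicate inhibition at or above 60% at 9 µM, even if other replicates fall short; inactive = all replicates below 60% inhibition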
Hits are given with their value; i = inactive; ? = inconclusive; nt = no result given.

SMILES | NSD2 HMT inh | Casp6 inh | Keap1-Nrf2 PPI | HDAC3 inhib | Glyco luc inh | C-LANA FP
Cc1cccc([C@@H]2[C@@H]3C(=O)N(Cc4ccccc4)C(=O)[C@@H]3[C@]3(Cc4ccccc4)C(=O)N(c4cccc(Cl)c4)C(=O)N23)c1 | nt | i | i | i | 40.7 | i
O=[N+]([O-])c1ccccc1N=Nc1ccc(O)cc1O | i | i | nt | nt | i | nt
Brc1ccc(C2=CC(c3cccs3)n3ncnc3N2)cc1 (stereo unspecified) | nt | nt | 55 | i | i | 101
O=c1[nH]c(=O)c2nc3c4ccccc4c4ccccc4c3nc2[nH]1 | i | i | i | i | 96 | i
CCNCC(=O)N1c2ccccc2CCc2ccc(NC(C)=O)cc21 | i | nt | i | i | i | i
O=C(N/N=C/c1cccnc1)c1cc(O)c(O)c(O)c1 | i | 41 | i | i | i | i
Cc1cccc(N2C(=O)Cc3ccccc3C2=O)c1 | i | 48.0 | i | i | i | i
C[C@@H]1CN([C@@H](C)CO)S(=O)(=O)c2ccc(Br)cc2O[C@@H]1CN(C)C(=O)c1cnccn1 | nt | i | nt | nt | nt | nt
O=S(=O)(O)c1cc(O)c(N=Nc2ccc(O)cc2O)c2ccccc12 | 92.4 | 52.0 | i | nt | i | i
COc1cccc(S(=O)(=O)N(C)C[C@H]2Oc3ncc(-c4cccc(C(=O)N(C)C)c4)cc3C(=O)N([C@@H](C)CO)C[C@@H]2C)c1 | nt | i | nt | nt | nt | nt
COc1ccc(C2=Nn3c(nnc3-c3ccccn3)SC2)cc1 | i | i | i | i | i | i
O=C1c2ccccc2C(=O)c2c([N+](=O)[O-])ccc(O)c21 | i | 38.4 | i | i | i | i
O=C(NC1CCCC(C(F)(F)F)C1)c1ccc([N+](=O)[O-])o1 (stereo unspecified) | i | i | i | i | 29.1 | i
C[C@@H]1CN([C@@H](C)CO)C(=O)Cc2cc(NC(=O)NC3CCCCC3)ccc2O[C@H]1CN(C)C(=O)Nc1ccc2c(c1)OCO2 | nt | i | nt | nt | nt | nt
COc1ccc2c3c(n(C)c2c1)[C@@H](CO)N(Cc1ccccc1Cl)CC31CCN(C(=O)CN(C)C)CC1 | nt | i | nt | nt | nt | nt
CN1c2ccc(Br)cc2[C@H]2[C@H](CCN2C(=O)C2CCCC2)[C@@H]1CO | nt | i | nt | nt | nt | nt
Cc1oc2c(c1C(=O)O)C(=O)c1ccccc1C2=O | nt | 58 | i | i | i | i
CC1(C)CC(C(=O)Nc2ccccc2)C(=O)O1 (stereo unspecified) | i | i | i | i | i | i
CCOc1cc(/C=C(\C(=O)O)c2ccc(S(=O)(=O)N3CCCC3)s2)ccc1OC | i | i | i | i | i | i
Cc1ccccc1CN(C)C(=O)COC(=O)CSc1ccc([N+](=O)[O-])cc1 | i | 71 | i | i | i | i
O=C(O)c1cccc(Nc2nc(N3CCOCC3)nc(N3CCOCC3)n2)c1 | i | nt | i | i | i | i
COc1ccc(CN(C)C[C@@H]2Oc3c(NC(=O)Nc4ccc(F)cc4)cccc3C(=O)N([C@H](C)CO)C[C@H]2C)cc1 | nt | i | nt | nt | nt | nt
C[C@H](CO)N1C[C@H](C)[C@H](CN(C)CC2CCCCC2)Oc2ccc(NC(=O)Nc3ccc4c(c3)OCO4)cc2C1=O | nt | i | nt | nt | nt | nt
O=C(Nc1ccccc1)C1CCN(S(=O)(=O)c2ccc3c(c2)OCCO3)CC1 | i | 36.5 | i | i | i | i
O=C(N/N=C/c1ccc[nH]1)c1ccccc1O | i | 59.9 | i | i | i | i
SMILES | NSD2 HMT inh | Casp6 inh | Keap1-Nrf2 PPI | HDAC3 inhib | Glyco luc inh | C-LANA FP
CN(C)CCNC(=O)c1cccc2nc3c(ccc4ccccc43)nc12 | i | i | i | nt | 56.3 | i
C[C@@H]1CN([C@H](C)CO)C(=O)c2cc(C#Cc3cccc(F)c3)cnc2O[C@H]1CN(C)C(=O)C1CC1 | nt | i | nt | nt | nt | nt
CCCc1cc(-c2n[nH]c(C(=O)OCC)c2-c2cscn2)c(O)cc1O | i | 45 | i | i | i | i
CC(=O)Nc1ccc(C(=O)N2CCCC(c3cc(C(=O)Nc4ccccc4Cl)no3)C2)cc1 (stereo unspecified) | i | i | nt | nt | i | nt
CC(/C=N/n1c(-c2cccnc2)n[nH]c1=S)=C\c1ccco1 | i | i | i | i | i | i
CC(C)NC(=O)c1cccc2c(-c3ccc(F)c(F)c3)coc12 | i | i | nt | nt | i | nt
O=C(Nc1ccccc1O)c1ccc([N+](=O)[O-])cc1 | i | i | i | 52.8 | i | nt
NN1C(=O)/C(=C\c2ccco2)SC1=S | i | 70.3 | nt | i | i | nt
C[C@@H]1CN([C@H](C)CO)C(=O)c2cc(-c3cccc(F)c3)cnc2O[C@@H]1CN(C)Cc1ccccc1 | nt | i | nt | nt | nt | nt
C/C=C/c1cnc2c(c1)C(=O)N([C@@H](C)CO)C[C@H](C)[C@@H](CN(C)C(=O)Nc1ccc(C(F)(F)F)cc1)O2 | nt | i | nt | nt | nt | nt
Cc1ccc(S(=O)(=O)Nc2ccc3c(c2)C(=O)N([C@@H](C)CO)C[C@@H](C)[C@H](CN(C)Cc2ccc(C(=O)O)cc2)OCCCC[C@H](C)O3)cc1 | nt | i | nt | nt | nt | nt
CCOC(=O)c1[nH]nc(-c2c(O)cc(C)cc2O)c1-c1csc(C)n1 | i | nt | i | i | i | i
CC(=O)c1ccc(Sc2ccccc2N)c([N+](=O)[O-])c1 | i | i | i | i | i | i
CCc1ccc2nc3nc(C)cc(C)c3c(N)c2c1 | i | i | i | i | 85.1 | i
CCCCCCCCOC(=O)c1c(CSC(=N)N)n(C)c2cc(Br)c(OC(C)=O)cc12 | i | i | nt | 33 | i | nt
N#Cc1c(SCC(=O)Nc2nc3ccccc3s2)sc2c(O)cc(=O)[nH]c12 | i | 60 | i | i | i | i
O=C(C[C@@H]1CC[C@H]2[C@@H](COC[C@@H](O)CN2C(=O)Nc2ccc(Cl)cc2)O1)N1CCCCC1 | nt | i | nt | nt | nt | nt
CCN(CC)CCC(=O)Nc1cccc2c1C(=O)c1ccccc1C2=O | i | i | i | i | 109.8 | i
CC(=O)c1cccc(-c2ccc3c(=O)[nH]c(Nc4ccccc4)cc3c2)c1 | nt | 95 | i | i | i | i
O=C(c1ccccc1)c1ccc(O)c(O)c1O | nt | 73.4 | i | nt | i | i
COc1ccc2c3c(cccc13)C(=O)CC2 | i | i | 164 | i | i | 163
COc1ccc(C=NNc2ccc(S(=O)(=O)Nc3ccccc3C(=O)O)cc2[N+](=O)[O-])c(OC)c1 | i | i | i | i | i | i
CO[C@H]1CN(C)C(=O)c2cc(NC(=O)c3ccc(F)cc3)ccc2OC[C@H](C)N(C(=O)c2ccc(F)cc2)C[C@H]1C | nt | i | nt | nt | nt | nt
O=C(c1cnn(C(=O)c2ccco2)c1)c1ccccc1O | i | i | i | i | i | i
COC(=O)c1ccc(CSc2nc3scc(-c4cccs4)c3c(=O)[nH]2)o1 | i | nt | i | 42 | i | i
S=C1NC2=C(CCCC2=C2SCCS2)C(c2ccccc2)N1 (stereo unspecified) | i | i | i | 95 | 415 | i
COc1cc(/C=N/NC(=O)c2cc(-c3c(C)nn(-c4ccccc4)c3C)n[nH]2)ccc1O | i | i | i | ? | 54 | i
CC(C)CNC(=O)c1cccc2c(-c3ccc(F)c(F)c3)coc12 | i | 55 | nt | nt | i | nt
C[C@H]1CN([C@@H](C)CO)C(=O)c2cccc(NC(=O)Nc3ccc(C(F)(F)F)cc3)c2O[C@@H]1CN(C)C(=O)Nc1ccc(F)cc1 | nt | i | i | 35.3 | i | i
